The list is not random: actives were taken first. Their share in the collection is about 4.5%.
Mdm2-MdmX inh = inhibitors of human Mdm2/MdmX interaction; O15151+Q00987; SaOS-2 split-luciferase Mdm2/MdmX complementation, luminescence; inhibition, % at 8 µM; actives 3% (n = 330,000); AID 485346;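 active means inhibition of at least 50% at 8 µM in the primary screen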
Gli-Sufu block = blocks Gli-Sufu signaling in a luciferase reporter. actives 0.74% (n = 340,000). Sufu-KO-LIGHT fibroblasts, Gli luciferase reporter luminescence. AID 588413. inhibition, % at 5 µM;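 active means inhibition above about 55%, limit read from the data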;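 further: 0% = DMSO-treated cells and 100% = wells with medium but no cells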
Beta apoptosis = beta cell apoptosis inhibition; actives 0.8% (n = 300,000); protection from apoptosis, % (no concentration beside the values); INS-1E cytokine-induced death, ATP luminescence, 48 h; percent of positive-control rescue, neutral wells zero;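 active means Every replicate reaches about 75%, or at least half do and their mean reaches it too, limit read from the data; inconclusive means At least half of replicates reach the limit but their mean does not; inactive means Under half of replicates reach the limit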;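 further: 0% = cytokine-treated negative control wells and 100% = positive control rescue; higher means more ATP so stronger rescue from cytokine killing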
697 NFkB inh = inhibitors of the PMA/ionomycin-induced NF-kB reporter in 697 B cells; inhibition, % at 4 µM; 697 B-cell NF-kB luciferase reporter, 16 h; AID 435022; actives 0.33% (n = 330,000); in the data active means inhibition above about 35%
Jurkat NFkB inh = lowers PMA/ionomycin-induced NF-kB signal in Jurkat cells. inhibition, % at 4 µM. PMA/ionomycin-induced NF-kB luciferase reporter, luminescence. actives 0.53% (n = 330,000); in the data active means inhibition above about 50%
CSC inhib = cancer stem cell inhibition; cancer stem cell-like cells viability, luminescence; inhibition, % at 7.5 µM; actives 1.1% (n = 300,000); in the data active means inhibition above about 75%; inconclusive means no clear call, values can overlap the other calls; tested in HMLE shEcad cells
Mdm2 MdmX conf = confirmation of human Mdm2/MdmX interaction inhibitors. shares compounds with Mdm2-MdmX inh. Mdm2-MdmX binding, luminescent assay. inhibition, % at 8 µM. actives 55% (n = 10,000). AID 489028; in the data active means inhibition above about 40%
FLuc counter = inhibits full-length luciferase, flagging false Mdm2/MdmX hits | shares compounds with Mdm2-MdmX inh | SaOS-2 full-length luciferase counterscreen, luminescence | inhibition, % at 8 µM | actives 77% (n = 6,200) | AID 504607;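 active means mean inhibition at 8 µM reaching about 37%, which flags the compound as non-specific, limit read from the data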;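 further: p53-null SaOS-2 cells with luciferase driven by a doxycycline-inducible promoter; compound on cells about two nights before reading with doxycycline added after day one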
The depositor's hits bear a star; ? = inconclusive; nt = no result shown.

SMILES	Mdm2-MdmX inh	Gli-Sufu block	Beta apoptosis	697 NFkB inh	Jurkat NFkB inh	CSC inhib	Mdm2 MdmX conf	others
COCCNC(=O)c1cc(S(=O)(=O)N2CCOCC2)ccc1SCc1cccc(OC)c1OC	-11	9	-1	-13	-13	-1	nt
Cc1nc(SCC(=O)Nc2nccs2)c(C#N)c(C)c1C	68*	-1	2	-205	24	nt	51*	FLuc counter=110*
COc1ccc(CCn2c(=N)c(C(=O)NC3CCCC3)cc3c(=O)n4cccc(C)c4nc32)cc1	88*	10	13	1	7	-3	53*	FLuc counter=58*
O=C1NCCc2c1[nH]c1ccccc21	11	-7	-1	11	-5	nt	nt
COc1ccc(C2(c3ccc(OC)cc3)NC(=O)N(CC(=O)Nc3ccc(OC)c(OC)c3)C2=O)cc1	17	23	nt	13	12	-10	nt
COc1ccc(/C(N)=N/OC(=O)CC2CCCCC2)cc1OC	67*	3	-4	-2	-31	-3	15
CCCCn1c(N)c(N(CC(C)C)C(=O)c2cc3ccccc3cc2OC)c(=O)[nH]c1=O	nt	8	nt	nt	nt	nt	nt
CS(=O)(=O)c1ccc2nc(NC(=O)Nc3ccc(Cl)cc3)sc2c1	50*	-3	5	6	1	nt	23
N=c1c2c(ncn1Cc1ccco1)Oc1c(ccc3ccccc13)C2c1ccccc1 (stereo not drawn)	70*	20	nt	-19	26	102*	70*	FLuc counter=55*
Nc1ccc2c(c1)OC1(CCCC1)O2	70*	24	2	-6	0	19	80*	FLuc counter=37*
Cc1ccc(Nc2ccc([N+](=O)[O-])ccc2=O)cc1	8	4	nt	14	-1	nt	nt
CCCCn1c(CCc2ccccc2)nc2cc3[nH]c(=O)c(C(C)C)nc3cc21	51*	-5	13	7	-13	-1	12
CCOC(=O)c1c(O)c2cc(Cl)ccc2n(CC)c1=O	15	-6	-10	17	-18	-2	nt
CCN(CC)c1cc2nc(C)n(Cc3ccccc3)c(=O)c2cc1NC(=O)C1CC1	17	1	3	1	-25	-2	nt
CC(C)C[C@H](NC(=O)N1CCn2c1nc1ccccc12)C(=O)N[C@H](Cc1ccccc1)C(=O)O	-2	0	2	1	8	7	nt
COc1ccc(/C(C)=N/NC(=O)c2cccc(S(=O)(=O)N3CCCC3)c2)c(O)c1	67*	43	109*	4	36	100*	81*	FLuc counter=34
Cc1cccc2sc(N(CCCN(C)C)C(=O)c3ccc(S(=O)(=O)N4CCc5ccccc5C4)cc3)nc12	64*	27	13	-36	33	28	24
CCC(C)[C@H]1CNC(=S)N1CCc1cccc2ccccc12 (stereo partly drawn)	-8	6	-1	1	8	-3	nt
COc1ccc(-c2n[nH]c(C(F)(F)F)c2-c2cc3ccccc3o2)c(O)c1	81*	14	22	-13	13	102*	43*	FLuc counter=47*
CC(=O)N1CCOc2ccc(S(=O)(=O)NCCc3ccc(Cl)cc3)cc21	7	-8	-5	-24	-15	-12	nt
CCOc1ccc2oc(C(=O)N(CCOC)c3c(N)n(CC(C)C)c(=O)[nH]c3=O)c(C)c2c1	23	5	-4	12	-4	nt	nt
COc1cc(-c2cc(C(=O)N(C)Cc3ccccc3)c3ccccc3n2)cc(OC)c1OC	62*	20	12	24	-11	-10	46*	FLuc counter=76*
Cc1ccc(S(=O)(=O)Nc2cccc3cccnc23)c([N+](=O)[O-])c1	100*	61*	-3	-62	47	-4	75*	FLuc counter=54*
CCCCn1c(SCC(=O)Nc2ccc(NC(C)=O)cc2)nc2ccccc2c1=O	38	21	0	-17	4	8	nt
Cc1ccc(S(=O)(=O)CCC(=O)Nc2ccccc2C)cc1	16	17	nt	2	-16	-9	nt
Cc1ccc(CN(C)C(=O)CSc2nnc3n2CCCCC3)c(C)c1	-11	8	-2	13	3	nt	nt
O=c1c2ccccc2[nH]c(=S)n1CCCN1CCN(c2ccccc2F)CC1	66*	-15	5	-50	-3	25	36	FLuc counter=81*
